Results filed as inconclusive are left out. A number with no mark means an inactive call. Calls of active or inactive are those of the source. Calls come from the whole dose curve.
% is set by controls: 0 for no effect and ±100 for the full control effect; potency is the fitted concentration of half-maximal effect.

Sequence of D(2) dopamine receptor (Homo sapiens) (P14416 whole entry, looked up): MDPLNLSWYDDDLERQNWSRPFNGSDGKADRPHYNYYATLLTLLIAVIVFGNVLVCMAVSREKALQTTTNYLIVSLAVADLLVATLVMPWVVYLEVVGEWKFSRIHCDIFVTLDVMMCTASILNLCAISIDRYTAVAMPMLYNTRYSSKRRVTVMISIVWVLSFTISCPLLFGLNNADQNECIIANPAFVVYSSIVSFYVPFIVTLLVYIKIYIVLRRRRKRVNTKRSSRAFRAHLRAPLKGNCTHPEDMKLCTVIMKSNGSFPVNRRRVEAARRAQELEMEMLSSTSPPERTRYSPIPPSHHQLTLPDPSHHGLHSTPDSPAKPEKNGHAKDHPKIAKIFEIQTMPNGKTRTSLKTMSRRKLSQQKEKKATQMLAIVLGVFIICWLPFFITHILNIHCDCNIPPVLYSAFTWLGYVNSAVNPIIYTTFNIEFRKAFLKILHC

The target in this assay is D(2) dopamine receptor (Homo sapiens) (UniProt P14416). The assay is described as follows: Dopamine D2 receptor (DRD2) small molecule agonists, cell-based qHTS assay (AID 1963594). Note: nearly all actives have a fitted effect of over 35% in size. The conditions noted are these: HEK293-DRD2 cAMP HTRF, agonist mode, 30 min; series mostly up to 92.4 µM; activation: at the top concentration. From the text:
National Center for Advancing Translational Sciences [NCATS]
Division of Preclinical Innovation [DPI]
U.S. Environmental Protection Agency [EPA]
National Institutes of Environmental Health Sciences [NIEHS]
National Toxicology Program [NTP]
U.S. Food and Drug Administration [FDA]
DRD2 is the D2 subtype of the dopamine receptor, which is coupled to Gi subtype of G protein-coupled receptor. This G protein-coupled receptor inhibits adenylyl cyclase activity. The DRD2-HEK293 cell line stably expressing D2 dopamine receptor can be used for screening agonists and antagonists of interactions between D2 and its ligands. The Hek293-DRD2 cAMP assay is based on HTRF technology. It measures changes of cAMP accumulation in response to Gi coupled GPCR activation or inhibition.
Tox21 Assay Protocol Summary:
DRD2-Hek293 cells were dispensed at 600 cells/3uL/well in 1536-well white plates using a Multidrop Dispenser. After the assay plates were incubated at a 37 C/5% CO2 incubator for 24 h, 1 uL of Ro20-1724 at final concentration of 0.1 mM was transferred to the assay plate by a Flying Reagent Dispenser. Following Ro20-1724 addition, 23 nL of compound dissolved in DMSO, positive controls or DMSO only was added to the assay plates via Wako pintool station. The assay plates were incubated at room temperature for 10 min. Next, 1 uL of NKH477 at 200nM was added into the plates. After the assay plates were incubated at room temperature for an additional 30 min, 2.5 ul/well of cAMP-d2 and 2.5 ul/well of anti-cAMP-cryptate were added respectively into the assay plates using a Flying Reagent Dispenser. The plates were incubated at room temperature for 1 h. The fluorescence intensity in the plates was measured at 340 nm excitation and 665 & 620 nm emission by an Envision plate reader.
Take `CCOC(=O)C1=C(C)NC(C)=C(C(=O)OC)C1c1cccc(Cl)c1Cl` (stereo not given): the “activation” value is -8.05% [at 42.5 µM].

For `C=C(C)C(=O)OCCOCC`, the “activation” value is 1.59%.

Consider `NCC1CCC(C(=O)Oc2ccc(CCC(=O)O)cc2)CC1` (stereo not given), for which the “activation” value was -7.11% [at 42.5 µM]. For the compound `N#C/C(=C1\SCC(c2ccccc2Cl)S1)n1ccnc1` (stereo not given), the “activation” value is -13.4% [at 42.5 µM]. On the same count and under the same terms, to `Cc1nc2ccc(Cl)cc2[nH]1` belongs -4.17%; to `CCOC(=O)[C@H](CCc1ccccc1)N[C@@H](C)C(=O)N1CCC[C@H]1C(=O)O`, -11.4% [at 42.5 µM].

Turning to `C=CC/C=C/C`, the “activation” value was -0.632%.

With `COCCCCCCCCOCCC[Si](C)(O[Si](C)(C)C)O[Si](C)(C)C`, the “activation” value is -1.36%. Still for that read-out and setting: to `O=C(O)/C=C/c1ccc(/C=C/C(=O)O)cc1` belongs -0.371% [at 42.5 µM]; to `CCCCN(CCCC)CCCOC(=O)c1ccc(N)cc1`, 2.18% [at 42.5 µM]. `CN1CCN(CC(=O)N2c3ccccc3C(=O)Nc3cccnc32)CC1`: the activation was -0.938% [at 8.39 µM].

`CC(C)OC(=O)c1cc2c(OCC(O)CNC(C)(C)C)cccc2[nH]1` (stereo not given): the Potency is 13.3 µM (active). In the case of `CC(=O)CC(=O)Nc1ccc(C)cc1C`, the “activation” value was -0.209%. Still for that read-out and setting: with `CSc1nc(NC2CC2)nc(NC(C)(C)C)n1` the figure was -1.32%; with `CCCC(=O)C(=O)O`, 2.75%; with `Cc1cc(O)c2c(c1)C(=O)c1cccc(O)c1C2=O`, -0.109% [at 42.5 µM]. On the same count and under the same terms, with `O=C(Nc1ccccc1)c1cc([N+](=O)[O-])ccc1Cl` the figure was -2.26%; with `CCN(CC)CCc1nc(-c2ccccc2)no1`, 10.2% [at 42.5 µM]. The same measure, in the same setting: to `COCCOCCOCCOC` belongs -6.01%. Take `COc1cc(C(=O)NC2CCCNC2)cc(OC)c1OC` (stereo not given): the “activation” value was -11.2% [at 42.5 µM]. With `CCCCCCCCCCCCCc1ccccc1`, the “activation” value was 1.12% [at 42.5 µM].

With `CC(C)c1ccc(C#N)cc1`, the “activation” value was -4.14%.

As for `CN(C)CCCOc1nn(Cc2ccccc2)c2ccccc12`, the “activation” value was -11.6% [at 42.5 µM]. On to `C[C@H](N)[C@H](O)c1cccc(O)c1`, for which the “activation” value was 6.61% [at 42.5 µM].

As for `C=CC(OCC)OCC`, the “activation” value was -3.26%. Turning to `CC(CC(=O)O)CC(C)(C)C` (stereo not given), the “activation” value was -0.0658%. As for `Nc1cccc(S(=O)(=O)c2cccc(N)c2)c1`, the “activation” value is 6.23%. The same measure, in the same setting: with `C/C=C(\C)C(=O)OCCc1ccccc1` the figure was 0.228%. On the same count and under the same terms, to `C=CCn1c(=O)n(CC=C)c(=O)n(CC=C)c1=O` belongs -5.41%; to `CCCCOC(=O)CC`, 1.54%; to `CCC(=O)CC(C)CC` (stereo not given), -3.53% [at 0.349 µM].

Take `CCOc1ccccc1O`: the “activation” value was -2.76%. `CCOC(=O)[C@H](CCc1ccccc1)N[C@@H](C)C(=O)N(CC(=O)O)C1Cc2ccccc2C1`: the “activation” value was 5.64% [at 42.5 µM].

Turning to `NCCOCCOCCN`, the “activation” value is -3.9%. On the same count and under the same terms, to `Nc1cc(C(=O)O)ccc1Cl` belongs -4.15%. Still for that read-out and setting: to `Cc1ccc(=O)n(-c2ccccc2)c1` belongs 2.35% [at 42.5 µM].

On to `Cn1cccc1`, for which the “activation” value was -2.65%. As for `Cc1cn([C@@H]2O[C@H](CO)[C@@H](O)[C@@H]2F)c(=O)[nH]c1=O`, the “activation” value was 13.1% [at 42.5 µM]. `CCCCCCCC/C=C\CCCCCCCCCCCC(=O)O`: the “activation” value is 0.329%. Same read-out and setting: with `O=P(O)(O)Oc1ccccc1` the figure was 2.98%.
